# Columns and labels:
# [1] = biological target: Sphingosine kinase 1 (Homo sapiens) (UniProt Q9NYA1); details: at 1 µM;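 further: mean SPHK1 inhibition value reported from the GSK PKIS kinase panel screen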
# [2] = biological target: T1, Sphingosine kinase 2 (Homo sapiens) (UniProt Q9NRA0); details: at 0.1 µM
# T1 sequence (whole entry): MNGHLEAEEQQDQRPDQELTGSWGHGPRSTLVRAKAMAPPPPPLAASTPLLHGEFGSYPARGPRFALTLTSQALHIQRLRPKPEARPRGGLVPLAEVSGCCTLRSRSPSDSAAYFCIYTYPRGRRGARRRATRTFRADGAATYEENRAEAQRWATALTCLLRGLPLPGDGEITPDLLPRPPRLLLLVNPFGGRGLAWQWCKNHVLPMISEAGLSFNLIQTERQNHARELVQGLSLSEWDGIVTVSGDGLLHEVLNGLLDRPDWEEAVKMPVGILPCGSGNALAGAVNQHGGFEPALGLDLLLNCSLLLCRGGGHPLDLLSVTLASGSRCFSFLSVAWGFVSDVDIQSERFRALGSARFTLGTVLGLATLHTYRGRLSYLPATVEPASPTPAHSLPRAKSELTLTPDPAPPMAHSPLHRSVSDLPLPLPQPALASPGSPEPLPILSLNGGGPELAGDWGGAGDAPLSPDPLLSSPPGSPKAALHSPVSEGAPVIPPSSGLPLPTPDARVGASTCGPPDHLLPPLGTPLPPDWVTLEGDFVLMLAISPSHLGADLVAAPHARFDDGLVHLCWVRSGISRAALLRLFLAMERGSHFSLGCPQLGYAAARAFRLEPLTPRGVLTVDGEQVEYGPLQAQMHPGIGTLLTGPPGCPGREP
# [3] = biological target: T1, Sphingosine kinase 2 (Homo sapiens); details: at 1 µM
# [4] = biological target: Casein kinase II subunit alpha (Homo sapiens) (UniProt P68400); details: at 0.1 µM
# Casein kinase II subunit alpha (Homo sapiens), sequence (P68400 whole entry, looked up): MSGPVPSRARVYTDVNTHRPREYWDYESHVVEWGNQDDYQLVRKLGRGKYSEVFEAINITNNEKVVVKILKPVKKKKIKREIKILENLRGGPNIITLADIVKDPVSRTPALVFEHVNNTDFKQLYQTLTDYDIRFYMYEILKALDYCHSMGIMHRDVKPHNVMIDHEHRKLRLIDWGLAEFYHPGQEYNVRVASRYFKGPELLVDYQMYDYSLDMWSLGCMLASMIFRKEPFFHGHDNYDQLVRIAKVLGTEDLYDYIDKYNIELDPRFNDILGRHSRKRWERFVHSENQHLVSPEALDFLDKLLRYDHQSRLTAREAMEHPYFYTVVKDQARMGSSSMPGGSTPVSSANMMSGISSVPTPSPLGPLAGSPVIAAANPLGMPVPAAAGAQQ
# [5] = biological target: Casein kinase II subunit alpha (Homo sapiens) (UniProt P68400); details: at 1 µM
# [6] = biological target: T2, Inhibitor of nuclear factor kappa-B kinase subunit alpha (Homo sapiens) (UniProt O15111); details: at 0.1 µM
# T2 sequence (whole entry): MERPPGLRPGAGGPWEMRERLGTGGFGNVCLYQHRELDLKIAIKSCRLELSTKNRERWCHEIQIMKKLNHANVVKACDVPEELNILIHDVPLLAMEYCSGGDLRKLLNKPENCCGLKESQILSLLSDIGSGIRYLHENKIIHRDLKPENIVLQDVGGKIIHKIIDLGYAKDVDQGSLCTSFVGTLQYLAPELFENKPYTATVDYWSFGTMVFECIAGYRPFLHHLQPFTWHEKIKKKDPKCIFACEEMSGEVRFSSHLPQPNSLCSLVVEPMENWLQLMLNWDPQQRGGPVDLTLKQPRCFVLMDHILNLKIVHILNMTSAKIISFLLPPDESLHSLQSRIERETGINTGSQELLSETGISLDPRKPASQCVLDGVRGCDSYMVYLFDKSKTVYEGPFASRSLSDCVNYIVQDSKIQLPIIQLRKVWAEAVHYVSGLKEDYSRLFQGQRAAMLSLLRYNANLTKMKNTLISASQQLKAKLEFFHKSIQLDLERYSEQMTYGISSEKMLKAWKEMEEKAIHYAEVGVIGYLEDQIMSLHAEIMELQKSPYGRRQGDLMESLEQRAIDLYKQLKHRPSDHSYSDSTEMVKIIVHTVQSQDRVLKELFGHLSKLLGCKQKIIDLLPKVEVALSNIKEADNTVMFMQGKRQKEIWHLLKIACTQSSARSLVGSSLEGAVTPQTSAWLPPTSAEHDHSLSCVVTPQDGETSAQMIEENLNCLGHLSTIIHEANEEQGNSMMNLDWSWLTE
# [7] = biological target: T2, Inhibitor of nuclear factor kappa-B kinase subunit alpha (Homo sapiens); details: at 1 µM
# [8] = biological target: T3, Inhibitor of nuclear factor kappa-B kinase subunit beta (Homo sapiens) (UniProt O14920); details: at 0.1 µM
# T3 sequence (whole entry): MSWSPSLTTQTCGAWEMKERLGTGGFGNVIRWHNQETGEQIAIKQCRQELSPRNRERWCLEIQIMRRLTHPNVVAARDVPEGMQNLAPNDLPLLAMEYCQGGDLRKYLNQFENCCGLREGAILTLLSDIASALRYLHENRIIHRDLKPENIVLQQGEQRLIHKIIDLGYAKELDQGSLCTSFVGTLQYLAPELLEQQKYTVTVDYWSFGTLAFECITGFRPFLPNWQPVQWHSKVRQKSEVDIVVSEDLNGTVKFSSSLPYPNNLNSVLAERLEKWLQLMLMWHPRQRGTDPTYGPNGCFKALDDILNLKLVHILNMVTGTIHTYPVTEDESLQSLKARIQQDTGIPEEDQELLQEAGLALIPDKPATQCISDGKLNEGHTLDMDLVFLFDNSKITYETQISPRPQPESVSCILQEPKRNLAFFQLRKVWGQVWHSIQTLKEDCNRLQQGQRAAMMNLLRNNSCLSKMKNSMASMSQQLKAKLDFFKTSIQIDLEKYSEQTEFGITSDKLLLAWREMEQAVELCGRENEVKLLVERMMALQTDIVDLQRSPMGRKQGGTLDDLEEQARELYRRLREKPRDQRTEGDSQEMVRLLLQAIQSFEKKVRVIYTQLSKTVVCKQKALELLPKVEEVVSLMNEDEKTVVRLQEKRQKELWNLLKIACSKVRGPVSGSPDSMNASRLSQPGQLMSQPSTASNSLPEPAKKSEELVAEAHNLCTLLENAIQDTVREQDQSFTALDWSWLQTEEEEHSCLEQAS
# [9] = biological target: T3, Inhibitor of nuclear factor kappa-B kinase subunit beta (Homo sapiens); details: at 1 µM
# [10] = biological target: T4, Inhibitor of nuclear factor kappa-B kinase subunit epsilon (Homo sapiens) (UniProt Q14164); details: at 0.1 µM
# T4 sequence (whole entry): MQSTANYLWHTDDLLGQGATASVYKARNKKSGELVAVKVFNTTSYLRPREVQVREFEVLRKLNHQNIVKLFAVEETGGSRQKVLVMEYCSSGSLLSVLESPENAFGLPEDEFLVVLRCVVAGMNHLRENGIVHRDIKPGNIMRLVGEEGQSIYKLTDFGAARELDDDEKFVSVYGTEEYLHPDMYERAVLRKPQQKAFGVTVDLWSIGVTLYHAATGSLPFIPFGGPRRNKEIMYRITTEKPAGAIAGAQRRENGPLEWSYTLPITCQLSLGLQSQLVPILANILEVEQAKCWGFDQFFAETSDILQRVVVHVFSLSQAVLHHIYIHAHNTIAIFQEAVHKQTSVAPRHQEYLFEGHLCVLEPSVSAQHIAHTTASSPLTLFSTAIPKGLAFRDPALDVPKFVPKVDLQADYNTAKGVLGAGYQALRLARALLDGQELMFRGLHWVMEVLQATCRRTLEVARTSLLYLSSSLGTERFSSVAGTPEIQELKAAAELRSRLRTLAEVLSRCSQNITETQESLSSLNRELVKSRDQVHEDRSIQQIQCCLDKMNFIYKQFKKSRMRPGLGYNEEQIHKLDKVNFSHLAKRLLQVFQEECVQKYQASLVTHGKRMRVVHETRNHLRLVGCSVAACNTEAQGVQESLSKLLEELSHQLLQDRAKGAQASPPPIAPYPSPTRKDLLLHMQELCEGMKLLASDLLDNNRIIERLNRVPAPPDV
# [11] = biological target: T4, Inhibitor of nuclear factor kappa-B kinase subunit epsilon (Homo sapiens); details: at 1 µM
# [12] = biological target: T5, Serine/threonine-protein kinase Nek1 (Homo sapiens) (UniProt Q96PY6); details: at 0.1 µM
# T5 sequence (whole entry): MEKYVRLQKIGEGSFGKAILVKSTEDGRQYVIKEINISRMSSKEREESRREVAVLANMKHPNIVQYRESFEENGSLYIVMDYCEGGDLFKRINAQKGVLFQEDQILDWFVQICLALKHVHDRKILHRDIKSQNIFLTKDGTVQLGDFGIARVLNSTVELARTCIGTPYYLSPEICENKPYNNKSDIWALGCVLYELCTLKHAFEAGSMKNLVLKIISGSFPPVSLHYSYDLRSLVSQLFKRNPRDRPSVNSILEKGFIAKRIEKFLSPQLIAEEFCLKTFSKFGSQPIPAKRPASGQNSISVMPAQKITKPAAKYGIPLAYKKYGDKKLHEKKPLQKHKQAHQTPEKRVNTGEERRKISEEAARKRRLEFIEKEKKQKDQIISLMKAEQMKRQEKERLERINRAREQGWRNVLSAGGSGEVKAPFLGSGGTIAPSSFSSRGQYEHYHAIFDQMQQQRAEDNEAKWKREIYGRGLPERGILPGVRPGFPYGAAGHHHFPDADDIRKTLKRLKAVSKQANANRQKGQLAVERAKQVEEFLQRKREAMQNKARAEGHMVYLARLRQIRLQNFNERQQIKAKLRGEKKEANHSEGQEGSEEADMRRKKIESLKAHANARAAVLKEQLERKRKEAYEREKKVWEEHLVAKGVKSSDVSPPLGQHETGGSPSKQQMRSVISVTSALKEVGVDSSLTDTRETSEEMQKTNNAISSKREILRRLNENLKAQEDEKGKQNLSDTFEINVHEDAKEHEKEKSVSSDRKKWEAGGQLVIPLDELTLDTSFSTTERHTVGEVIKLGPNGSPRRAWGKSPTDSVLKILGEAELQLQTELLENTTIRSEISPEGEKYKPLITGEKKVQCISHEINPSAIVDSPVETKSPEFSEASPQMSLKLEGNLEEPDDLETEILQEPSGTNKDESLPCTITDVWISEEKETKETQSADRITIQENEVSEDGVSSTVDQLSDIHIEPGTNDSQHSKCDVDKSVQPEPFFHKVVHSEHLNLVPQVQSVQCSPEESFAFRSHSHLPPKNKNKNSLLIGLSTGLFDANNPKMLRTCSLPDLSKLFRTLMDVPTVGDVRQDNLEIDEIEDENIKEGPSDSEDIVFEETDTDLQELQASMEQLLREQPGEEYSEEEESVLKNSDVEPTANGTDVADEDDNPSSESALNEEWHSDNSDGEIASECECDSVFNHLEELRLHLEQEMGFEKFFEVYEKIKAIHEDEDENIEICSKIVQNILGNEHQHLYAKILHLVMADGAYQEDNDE
# [13] = biological target: T5, Serine/threonine-protein kinase Nek1 (Homo sapiens); details: at 1 µM
# [14] = biological target: T6, Serine/threonine-protein kinase Nek2 (Homo sapiens) (UniProt P51955); details: at 0.1 µM
# T6 sequence (whole entry): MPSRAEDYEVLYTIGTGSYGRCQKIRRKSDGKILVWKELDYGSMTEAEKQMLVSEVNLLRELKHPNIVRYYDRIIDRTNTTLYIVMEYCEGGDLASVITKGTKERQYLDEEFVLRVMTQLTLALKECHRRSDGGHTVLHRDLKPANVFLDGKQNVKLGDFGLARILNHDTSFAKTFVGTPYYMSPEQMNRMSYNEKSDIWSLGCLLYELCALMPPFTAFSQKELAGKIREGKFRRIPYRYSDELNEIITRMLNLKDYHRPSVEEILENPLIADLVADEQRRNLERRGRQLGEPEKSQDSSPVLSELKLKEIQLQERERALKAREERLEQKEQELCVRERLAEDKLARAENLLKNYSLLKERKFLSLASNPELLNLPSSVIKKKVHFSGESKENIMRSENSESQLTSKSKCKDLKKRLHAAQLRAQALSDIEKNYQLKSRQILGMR
# [15] = biological target: T6, Serine/threonine-protein kinase Nek2 (Homo sapiens); details: at 1 µM
# [16] = biological target: Serine/threonine-protein kinase Nek6 (Homo sapiens) (UniProt Q9HC98); details: at 0.1 µM
# Serine/threonine-protein kinase Nek6 (Homo sapiens), sequence (Q9HC98 whole entry): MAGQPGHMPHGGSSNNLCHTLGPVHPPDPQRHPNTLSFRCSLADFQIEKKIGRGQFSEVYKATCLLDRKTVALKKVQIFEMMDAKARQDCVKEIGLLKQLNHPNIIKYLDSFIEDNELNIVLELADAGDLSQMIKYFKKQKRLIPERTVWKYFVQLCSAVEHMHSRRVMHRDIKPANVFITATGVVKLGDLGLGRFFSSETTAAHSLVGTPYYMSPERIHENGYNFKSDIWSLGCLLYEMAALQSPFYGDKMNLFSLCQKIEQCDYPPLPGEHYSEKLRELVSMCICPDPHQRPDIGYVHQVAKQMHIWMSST
# [17] = biological target: Serine/threonine-protein kinase Nek6 (Homo sapiens) (UniProt Q9HC98); details: at 1 µM
# [18] = biological target: Serine/threonine-protein kinase Nek7 (Homo sapiens) (UniProt Q8TDX7); details: at 0.1 µM
# Serine/threonine-protein kinase Nek7 (Homo sapiens), sequence (Q8TDX7 whole entry, looked up): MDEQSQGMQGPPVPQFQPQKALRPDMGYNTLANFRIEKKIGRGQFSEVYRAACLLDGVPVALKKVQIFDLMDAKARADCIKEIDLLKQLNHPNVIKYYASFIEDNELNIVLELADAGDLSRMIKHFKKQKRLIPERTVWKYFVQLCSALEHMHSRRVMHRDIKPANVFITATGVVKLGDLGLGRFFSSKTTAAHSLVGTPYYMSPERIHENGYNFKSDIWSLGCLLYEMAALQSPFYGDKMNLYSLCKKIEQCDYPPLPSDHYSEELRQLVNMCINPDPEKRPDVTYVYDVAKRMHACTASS
# [19] = biological target: Serine/threonine-protein kinase Nek7 (Homo sapiens) (UniProt Q8TDX7); details: at 1 µM
# [20] = biological target: T7, Serine/threonine-protein kinase Nek9 (Homo sapiens) (UniProt Q8TD19); details: at 0.1 µM;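 further: reported value is the mean percent inhibition of NEK9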
# T7 sequence (whole entry): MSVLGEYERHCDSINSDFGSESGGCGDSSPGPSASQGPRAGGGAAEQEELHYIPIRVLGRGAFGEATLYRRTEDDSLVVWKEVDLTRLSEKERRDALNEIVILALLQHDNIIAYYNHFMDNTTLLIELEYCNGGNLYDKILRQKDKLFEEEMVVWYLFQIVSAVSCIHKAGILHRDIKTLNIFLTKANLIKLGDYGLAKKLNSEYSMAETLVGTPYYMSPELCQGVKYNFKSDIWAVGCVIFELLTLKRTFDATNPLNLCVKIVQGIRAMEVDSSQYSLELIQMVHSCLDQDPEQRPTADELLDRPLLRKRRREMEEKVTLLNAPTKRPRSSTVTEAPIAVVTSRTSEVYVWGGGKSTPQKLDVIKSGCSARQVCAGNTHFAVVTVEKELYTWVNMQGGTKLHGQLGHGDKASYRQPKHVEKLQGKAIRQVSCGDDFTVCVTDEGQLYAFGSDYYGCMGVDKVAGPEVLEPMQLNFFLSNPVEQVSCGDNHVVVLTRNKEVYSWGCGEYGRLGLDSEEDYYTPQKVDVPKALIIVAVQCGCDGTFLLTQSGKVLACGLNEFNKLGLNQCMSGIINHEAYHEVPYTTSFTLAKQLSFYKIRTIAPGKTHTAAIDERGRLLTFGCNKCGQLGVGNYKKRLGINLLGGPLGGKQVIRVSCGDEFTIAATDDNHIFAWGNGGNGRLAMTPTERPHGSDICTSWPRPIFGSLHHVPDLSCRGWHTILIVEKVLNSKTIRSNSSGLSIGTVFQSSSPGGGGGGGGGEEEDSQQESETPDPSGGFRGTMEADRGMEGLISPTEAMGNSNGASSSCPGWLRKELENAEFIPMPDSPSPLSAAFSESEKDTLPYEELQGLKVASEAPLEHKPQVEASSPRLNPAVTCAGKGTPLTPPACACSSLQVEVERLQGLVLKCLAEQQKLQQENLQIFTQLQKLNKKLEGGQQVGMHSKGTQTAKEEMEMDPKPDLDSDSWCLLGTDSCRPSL
# Sphingosine kinase 1 (Homo sapiens), sequence (Q9NYA1 whole entry): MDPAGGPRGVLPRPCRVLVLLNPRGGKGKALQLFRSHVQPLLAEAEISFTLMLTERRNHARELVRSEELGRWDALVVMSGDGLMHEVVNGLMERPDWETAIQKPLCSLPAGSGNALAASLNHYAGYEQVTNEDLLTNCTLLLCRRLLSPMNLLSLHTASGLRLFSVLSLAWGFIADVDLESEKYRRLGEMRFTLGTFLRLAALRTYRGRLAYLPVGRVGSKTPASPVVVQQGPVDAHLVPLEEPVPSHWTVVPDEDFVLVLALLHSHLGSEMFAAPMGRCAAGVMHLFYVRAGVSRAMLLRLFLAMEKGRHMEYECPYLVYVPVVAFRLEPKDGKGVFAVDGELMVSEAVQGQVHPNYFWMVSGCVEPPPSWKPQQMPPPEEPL
SMILES,inhibition [1] [%],inhibition [2] [%],inhibition [3] [%],inhibition [4] [%],inhibition [5] [%],inhibition [6] [%],inhibition [7] [%],inhibition [8] [%],inhibition [9] [%],inhibition [10] [%],inhibition [11] [%],inhibition [12] [%],inhibition [13] [%],inhibition [14] [%],inhibition [15] [%],inhibition [16] [%],inhibition [17] [%],inhibition [18] [%],inhibition [19] [%],inhibition [20] [%]
COc1cccc(-n2ncc3c(N/N=C/c4cccc(F)c4)ncnc32)c1,-2.05,3.58,-0.22,1.77,11.4,-0.08,6.98,2.27,0.31,3.6,5.09,2.19,1.87,3.27,2.63,2.56,1.3,4.53,2.91,3.6
CCn1c(-c2nonc2N)nc2c(C#CC(C)(C)O)nc(OC[C@@H](N)c3ccccc3)cc21,2.57,-1.25,-2.35,0.95,1.36,4.77,2.26,-2.58,-1.93,0.47,34.9,0.04,3.08,-1.09,1.53,-0.14,3.35,0.12,-0.33,-3.59

# Source: ChEMBL document CHEMBL1961873, “Compounds: GSK PKIS; Assays: Nanosyn kinase panel” (2012)
